An excerpt weighted towards active compounds, which were near 0.43% of everything screened.
GAA inhib – qHTS Assay for Inhibitors of Human alpha-Glucosidase as a Potential Chaperone Treatment of Pompe Disease; purified human GAA, 4-MU-alpha-glucoside fluorescence; AID 1466, 2008; hit rate 0.005% among 200,000; Potency, µM (doses to about 76.9 µM), for the others: top-dose activity change, negative = inhibition, actives largely listed as inhibitors; Lysosomal alpha-glucosidase (Homo sapiens), P10253;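 also: potency is read from the fitted curve at half-maximal effect; plate controls were uninhibited enzyme wells for no effect and no-enzyme background for full effect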
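Activity normalized between no-enzyme (basal) and enzyme-only wells. Conditions: 4 nM human enzyme, 400 uM fluorogenic substrate, citrate/phosphate pH 5.0 with Tween-20, 20 min room temperature, compounds up to 77 uM.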
N370S GC mod – qHTS Assay for Inhibitors and Activators of N370S glucocerebrosidase as a Potential Chaperone Treatment of Gaucher Disease; AID 2101, 2009; hit rate 0.092% among 330,000; N370S GC spleen homogenate, 4MU-glucoside fluorescence; Potency, µM (doses to about 59.4 µM), inactives show top-dose activity change, negative = inhibition, hits mostly inhibitors; Lysosomal acid glucosylceramidase (Homo sapiens), P04062;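 also: potency is read from the fitted curve at half-maximal effect; 0% = full enzyme activity and -100% = no enzyme basal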
GAA spleen mod – qHTS Assay for Inhibitors and Activators of Human alpha-Glucosidase From Spleen Homogenate; Lysosomal alpha-glucosidase (Homo sapiens), P10253; human spleen homogenate, 4-MU-alpha-glucoside fluorescence; Potency, µM (series often up to 79.9 µM), without a hit: top-dose activity change, negative = inhibition, most hits filed as inhibitors; hit rate 0.006% among 240,000;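 also: potency is read from the fitted curve at half-maximal effect; 0% = enzyme with vehicle and -100% = no enzyme basal signal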
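Human spleen homogenate (1 ug) with 4-methylumbelliferyl-alpha-D-glucopyranoside (1 mM final) in 50 mM citrate/phosphate pH 5.0, 0.01% Tween-20; 40 min at 37 C. Stopped at pH 10; 4-MU fluorescence Ex 365/Em 440 nm; AC50 by Hill fit.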
GLA spleen mod – qHTS Assay for Inhibitors and Activators of Human alpha-Galactosidase From Spleen Homogenate; human spleen homogenate, 4MU-alpha-Gal fluorescence, 40 min; hit rate 0.008% among 240,000; Alpha-galactosidase A (Homo sapiens), P06280; Potency, µM (highest dose often 80 µM), for the others: top-dose activity change, negative = inhibition, usual class: inhibitors;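 also: potency is read from the fitted curve at half-maximal effect; 0% = enzyme with vehicle and -100% = no enzyme basal signal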
Target sequence (P06280 32-429 limits assumed): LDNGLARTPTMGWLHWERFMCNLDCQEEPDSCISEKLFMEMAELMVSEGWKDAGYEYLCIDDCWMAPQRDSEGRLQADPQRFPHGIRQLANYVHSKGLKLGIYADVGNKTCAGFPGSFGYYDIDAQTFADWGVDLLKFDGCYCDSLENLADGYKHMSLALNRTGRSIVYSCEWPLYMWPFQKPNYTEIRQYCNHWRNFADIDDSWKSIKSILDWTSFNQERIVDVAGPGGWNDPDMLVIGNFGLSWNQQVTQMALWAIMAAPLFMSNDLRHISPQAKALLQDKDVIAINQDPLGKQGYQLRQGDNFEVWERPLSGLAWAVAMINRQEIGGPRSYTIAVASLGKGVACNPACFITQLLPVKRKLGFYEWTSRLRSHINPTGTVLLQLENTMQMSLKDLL
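Fluorogenic readout (Ex 365/Em 440 nm) of 4-methylumbelliferone released from 1 mM 4-MU-alpha-galactoside by spleen homogenate, 40 min at 37C, pH 5.0. Data normalized to no-enzyme and enzyme controls; Hill-equation AC50 from compound titrations.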
GLA inh pH 4.5 – qHTS Assay for Inhibitors of Human alpha-Galactosidase at pH 4.5; Alpha-galactosidase A (Homo sapiens), P06280; purified enzyme, 4-MU-alpha-Gal fluorescence, pH 4.5; activity change, negative = inhibition, % at 105 µM; 230,000 tested, under 10 active;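 also: 0% = full activity with enzyme and -100% = basal without enzyme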
GAA glycogen – qHTS Assay for Inhibitors and Activators of Human alpha-Glucosidase Cleavage of Glycogen; Potency, µM (titrated, usually from 76.4 µM), inactives show at the top dose activity change, negative = inhibition, actives largely listed as inhibitors; AID 2100, 2009; hit rate 0.38% among 300,000; recombinant GAA, glycogen substrate, Amplex Red glucose oxidase fluorescence;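 also: potency is read from the fitted curve at half-maximal effect; 0% = full enzyme reaction and -100% = no-enzyme basal signal; the screen sought inhibitors and activators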
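Natural-substrate format: glycogen cleavage by 4 nM human enzyme, glucose read by Amplex Red coupling (Ex 573, Em 610 nm). Normalized to enzyme and no-enzyme controls.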
The depositor's hits bear a star; [ ] = dose if it differs, or a comment. Calls follow the shape of the dose curve; as a rule, active = well fitted curve in the direction sought with a large enough effect; inconclusive = small, poorly fitted or top-dose-only effect, or another doubt; inactive = no such curve, though single readings can be large; an effect the other way counts as inactive or inconclusive.

Results for CCN(CC)c1ccc(NC(=O)CSc2nnc(C)c(=O)[nH]2)cc1 ?
GAA glycogen: 25µM*

How did CCOC(=O)/C(=N\Nc1cccc(C(F)(F)F)c1)N1CCOCC1 do in these assays?
GAA inhib: -4%; N370S GC mod: -2%; GAA spleen mod: -2%; GLA spleen mod: 2%; GLA inh pH 4.5: -3; GAA glycogen: inconclusive

How did Fc1ccccc1-c1nc(N2CCN(c3cccc(Cl)c3)CC2)c2ccccc2n1 do in these assays?
GAA glycogen: -8%[76.3 µM]

Results for C#CCOCCOCCOCCNc1nc(N2CCN(C(=O)CCCCCCCCCCNC(=O)[C@H](CO)n3cc(CCCSC)nn3)CC2)nc(N2CCN(C(=O)CCCCCCCCCCNC(=O)[C@H](CCCN=C(N)N)n3cc(C[C@@H](C)CC)nn3)CC2)n1 ?
N370S GC mod: 3.2µM*

How did CCOC(=O)c1c(OCC)[nH]c2c1cc(O)c1ccccc12 do in these assays?
GAA inhib: -2%; N370S GC mod: inconclusive; GAA spleen mod: 5%; GLA spleen mod: 6%; GLA inh pH 4.5: 2; GAA glycogen: 25µM*

What do the screens show for `O=C(Nc1cccc(Cl)c1)OCC#CCCl`?
N370S GC mod: 1%; GAA spleen mod: -1%; GLA spleen mod: 14%

Results for Cc1cccn2c(=O)c(C=Nc3c(C)n(C)n(-c4ccccc4)c3=O)c(N3CCCC3)nc12 ?
GAA inhib: -2%; N370S GC mod: 6%; GAA spleen mod: -3%; GLA spleen mod: -4%; GLA inh pH 4.5: 8; GAA glycogen: 11µM*

How did O=C(Nc1cc(C(F)(F)F)cc(C(F)(F)F)c1)c1cc(Cl)ccc1O do in these assays?
N370S GC mod: 2%; GAA spleen mod: 0%; GLA spleen mod: 29%

How did O=C1Cc2cc(S(=O)(=O)N3CCN(c4ccc(C(F)(F)F)cc4)CC3)ccc2N1 do in these assays?
GAA glycogen: -25%[76.3 µM]

Results for CC(=O)Nc1ccc(S(=O)(=O)N2CCc3nc(-c4ccccc4)c4c(c3C2)CO[C@@H](C)C4)cc1 ?
N370S GC mod: 3%[12.8 µM]; GAA spleen mod: 6%[17.4 µM]; GLA spleen mod: 10%[17.5 µM]; GLA inh pH 4.5: -1

How did CN=c1scc(-c2cccs2)n1/N=C/c1ccc(O)c(O)c1O do in these assays?
GAA inhib: inconclusive; N370S GC mod: -8%; GAA spleen mod: 3%; GLA spleen mod: -6%; GLA inh pH 4.5: -8; GAA glycogen: inconclusive

How did N#Cc1cc2nc(O)c(O)nc2cc1[N+](=O)[O-] do in these assays?
GAA spleen mod: -5%; GLA spleen mod: 7%; GLA inh pH 4.5: -1

What do the screens show for `COc1ccc(-c2cn3c(n2)sc2cc(C(=O)NC4CCCc5ccccc54)ccc23)cc1` (configuration not stated)?
GAA glycogen: -2%[76.3 µM]

What do the screens show for `O=C(NCc1ccccc1Cl)c1ccc(CS(=O)(=O)c2ccc(Br)cc2)o1`?
GAA glycogen: 45µM*

How did COc1cc(/C=N/Nc2ccc(C(=O)O)cc2)cc(OC)c1OC do in these assays?
N370S GC mod: 3%; GAA spleen mod: 2%; GLA spleen mod: -16%; GLA inh pH 4.5: -16; GAA glycogen: inconclusive

What do the screens show for `CCS(=O)(=O)N1CCc2cc(C(=O)Nc3ccc(Br)cc3F)ccc21`?
GAA glycogen: -10%[76.3 µM]

How did Cc1ccc(C(O)(C(=O)NNc2ccccn2)c2ccc(C)cc2)cc1 do in these assays?
GAA inhib: -11%; N370S GC mod: -4%; GAA spleen mod: -6%; GLA spleen mod: 6%; GLA inh pH 4.5: -8; GAA glycogen: 5µM*

Results for Oc1ccc(-c2csc(Nc3ncccn3)n2)c(O)c1 ?
GAA inhib: -2%; N370S GC mod: -10%; GAA spleen mod: 6%; GLA spleen mod: 6%; GLA inh pH 4.5: 0; GAA glycogen: -26%

What do the screens show for `COc1cccc(C(=O)Nc2ccc3nc(N4CCOCC4)cc(C)c3c2)c1`?
GAA inhib: -6%; N370S GC mod: 10µM*; GAA spleen mod: 8%; GLA spleen mod: 6%; GLA inh pH 4.5: -9; GAA glycogen: -3%

What do the screens show for `COc1ccccc1N1CCN(/N=C/c2ccc(O)c(O)c2)CC1`?
GAA inhib: 10%; N370S GC mod: -16%; GAA spleen mod: -5%; GLA spleen mod: -7%; GLA inh pH 4.5: 7; GAA glycogen: 2.8µM*

Results for COc1ccc(-c2nc3ccc(C)cn3c2Nc2ccc3c(c2)OCO3)cc1 ?
GAA glycogen: 18µM*

Results for C=CCOC(=O)N[C@H](c1ccccc1)C(C(C)=O)C(C)=O ?
N370S GC mod: -6%; GAA spleen mod: 3%; GLA spleen mod: 3%; GLA inh pH 4.5: -5

Results for O=C(OCC1OC(OC(=O)c2cc(O)c(O)c(OC(=O)c3cc(O)c(O)c(O)c3)c2)[C@@H](OC(=O)c2cc(O)c(O)c(OC(=O)c3cc(O)c(O)c(O)c3)c2)C(OC(=O)c2cc(O)c(O)c(OC(=O)c3cc(O)c(O)c(O)c3)c2)C1OC(=O)c1cc(O)c(O)c(OC(=O)c2cc(O)c(O)c(O)c2)c1)c1cc(O)c(O)c(OC(=O)c2cc(O)c(O)c(O)c2)c1 (some centres not stated) ?
N370S GC mod: inconclusive; GAA spleen mod: inconclusive; GLA spleen mod: -4%; GLA inh pH 4.5: inconclusive

Results for COc1cccc(NC(=O)Nc2cccc(C(=O)O)c2)c1 ?
GAA inhib: 3%; N370S GC mod: -16%; GAA spleen mod: -3%; GLA spleen mod: -7%; GLA inh pH 4.5: 2; GAA glycogen: 17%

What do the screens show for `CNc1nc(NCc2ccccc2)c2ccccc2n1`?
N370S GC mod: 29%; GAA glycogen: -10%[76.3 µM]

What do the screens show for `CCOC(=O)C(C(C)=O)c1c(Br)c(O)c(O)c2c(C(=O)c3ccc(C)cc3)coc12` (configuration not stated)?
GAA inhib: -10%; N370S GC mod: 1%; GAA spleen mod: -13%; GLA spleen mod: -3%; GLA inh pH 4.5: 3; GAA glycogen: 32µM*

Results for CCOC(=O)C1=C(c2ccccc2)NC(=O)NC1c1cc(Cl)c(O)c(OC)c1 (configuration not stated) ?
GAA inhib: -3%; N370S GC mod: 1%; GAA spleen mod: -3%; GLA spleen mod: 6%; GLA inh pH 4.5: 1; GAA glycogen: -29%

How did CC1(C)CC(=O)c2c(oc3cc(O)c(O)cc23)C1 do in these assays?
GAA inhib: -5%; N370S GC mod: -4%; GAA spleen mod: -6%; GLA spleen mod: 6%; GLA inh pH 4.5: -1; GAA glycogen: 7.9µM*
